Laboratory results taken from the supplement of paper PMC4840960.
± gives the standard deviation of the averaged measurements.

Legend:
[1] = system: E18 rat cortical neuron-glia co-culture; experiment: fiber score / MBP score (myelination specific beyond OL differentiation) (ratio); higher = more myelination-specific MBP alignment; details: treatment time: 8 days (DIV5-DIV13)
How it was run: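 The measure is the ratio of fiber score to MBP score, where fiber score is continuous MBP fiber length per Olig2+ nucleus and MBP score is thresholded MBP area × intensity per Olig2+ nucleus. Primary E18 rat cortical co-cultures received library compounds at 1 or 5 µM in myelination medium from DIV5 to DIV13, then were fixed in 4 % paraformaldehyde and stained for MBP, Olig2 and DAPI before analysis of four 10X fields per well in duplicate wells.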

[2] = system: E18 rat cortical neuron-glia co-culture; experiment: myelination (MBP fiber length per Olig2+ nucleus), % of 1 µM DAPT response (DMSO = 0) (% of DAPT); higher = more myelination, active = 50 or more; details: treatment time: 8 days (DIV5-DIV13)
How it was run: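 The myelination value was the continuous straight MBP fiber length per Olig2+ nucleus, scaled between 0.1 % DMSO (0) and a 1 µM positive control (100). It was measured in primary E18 rat cortical co-cultures treated with library compounds at 1 or 5 µM in myelination medium from DIV5 through DIV13. Cells were fixed in 4 % paraformaldehyde and stained for MBP, Olig2 and DAPI, and four 10X fields per well were imaged in duplicate wells.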

| Compound | fiber score / MBP score ([1]; 1 µM) | fiber score / MBP score ([1]; 5 µM) | myelination ([2]; 1 µM) | myelination ([2]; 5 µM) |
| --- | --- | --- | --- | --- |
| NC[C@H](O)c1ccc(O)c(O)c1 [Norepinephrine] | 0.663 | 0.756 | -41.6 (inactive) | -38.4 (inactive) |
| CC(C)NCC(O)COc1ccc(COCCOC(C)C)cc1 (centres undefined) [Bisoprolol] | 0.546 | 0.728 | -58.3 (inactive) | -38.2 (inactive) |
| CCOC(=O)c1ncn2c1CN(C)C(=O)c1cc(F)ccc1-2 [Flumazenil] | 0.859 | 0.835 | -6.81 (inactive) | -19.8 (inactive) |
| Nc1nc(=O)c2nc(CNc3ccc(C(=O)N[C@@H](CCC(=O)O)C(=O)O)cc3)cnc2[nH]1 [Folic acid] | 0.994 | 0.627 | -5.35 (inactive) | -17.3 (inactive) |
| C/C=C1\[C@H]2C=C(C)C[C@]1(N)c1ccc(=O)[nH]c1C2 [Huperzine A] | 1.07 | 0.872 | 8.16 (inactive) | -5.77 (inactive) |
| CO[C@H]1/C=C/O[C@@]2(C)Oc3c(C)c(O)c4c(O)c(c(/C=N/N5CCN(C6CCCC6)CC5)c(O)c4c3C2=O)NC(=O)/C(C)=C\C=C\[C@H](C)[C@H](O)[C@@H](C)[C@@H](O)[C@@H](C)[C@H](OC(C)=O)[C@@H]1C [Rifapentine] | 0.893 ± 0.081 | 1.12 ± 0.52 | 2.99 (inactive) | 21 (inactive) |
| CC(C)NCC(O)COc1cccc2[nH]ccc12 (centres undefined) [Pindolol] | 1.07 | 0.955 | -3.4 (inactive) | -3.46 (inactive) |
| CCCSc1ccc2[nH]c(NC(=O)OC)nc2c1 [Albendazole] | 0.797 | 0.0787 | 112 | -37.4 (inactive) |
| O=S(=O)(O)CCS [Mesna] | 0.768 | 0.877 | 1.33 (inactive) | -6.97 (inactive) |
| CCOC(=O)[C@H](CCc1ccccc1)N[C@@H](C)C(=O)N1Cc2ccccc2C[C@H]1C(=O)O [Quinapril] | 0.878 | 0.825 | -0.422 (inactive) | -6.78 (inactive) |
| COc1cc2nc(N3CCN(C(=O)C4COc5ccccc5O4)CC3)nc(N)c2cc1OC (centres undefined) [Doxazosin] | 0.727 | 0.531 | -45.2 (inactive) | -54.3 (inactive) |
| COCCCC/C(=N\OCCN)c1ccc(C(F)(F)F)cc1 [Fluvoxamine] | 1.03 | 0.487 | -0.231 (inactive) | -9.1 (inactive) |
| Nc1cc(N2CCCCC2)nc(N)[n+]1[O-] [Minoxidil] | 0.696 | 0.658 | -26.1 (inactive) | -24.5 (inactive) |
| CC(Cc1ccccc1)(NC(=O)CN)c1ccccc1 (centres undefined) [Remacemide] | 0.793 | 0.749 | -12.4 (inactive) | -7.33 (inactive) |
| C[C@@H]1O[C@@H](OC[C@H]2O[C@@H](Oc3c(-c4ccc(O)c(O)c4)oc4cc(O)cc(O)c4c3=O)[C@H](O)[C@@H](O)[C@@H]2O)[C@H](O)[C@H](O)[C@H]1O [Rutin] | 0.757 | 0.905 | -12 (inactive) | -4.44 (inactive) |
| CC(=O)OCC(=O)[C@@]1(O)CC[C@H]2[C@@H]3C[C@H](C)C4=CC(=O)C=C[C@]4(C)[C@H]3[C@@H](O)C[C@@]21C [Methylprednisolone acetate] | 0.468 | 0.413 | -10.5 (inactive) | -15.1 (inactive) |
| CC(C)C[C@H](NC(=O)[C@@H](COC(C)(C)C)NC(=O)[C@H](Cc1ccc(O)cc1)NC(=O)[C@H](CO)NC(=O)[C@H](Cc1c[nH]c2ccccc12)NC(=O)[C@H](Cc1cnc[nH]1)NC(=O)[C@@H]1CCC(=O)N1)C(=O)N[C@@H](CCCNC(=N)N)C(=O)N1CCC[C@H]1C(=O)NNC(N)=O [Goserelin] | 0.788 | 0.867 | -8.02 (inactive) | -4.2 (inactive) |
| C[C@]12C=CC(=O)C=C1CC[C@@H]1[C@@H]2[C@@H](O)C[C@@]2(C)[C@H]1CC[C@]2(O)C(=O)CO [Prednisolone] | 0.693 | 0.923 | -6.4 (inactive) | 0.38 (inactive) |
| CC(C)C(=O)Nc1ccc([N+](=O)[O-])c(C(F)(F)F)c1 [Flutamide] | 0.826 | 0.938 | -7.82 (inactive) | 5.48 (inactive) |
| O=C1CCC(N2C(=O)c3ccccc3C2=O)C(=O)N1 (centres undefined) [Thalidomide] | 1.07 | 1.14 | 1.07 (inactive) | 4.71 (inactive) |
| C[C@@H]1C[C@H]2[C@@H]3CCC4=CC(=O)C=C[C@]4(C)[C@@]3(F)[C@@H](O)C[C@]2(C)[C@@]1(O)C(=O)CO [Dexamethazone] | 0.866 | 0.845 | -1.63 (inactive) | -0.917 (inactive) |
